HIV RNase H inh-1: HIV-1 RT RNase H inhibitors, primary screen, biochemical, fluorescence; Gag-Pol polyprotein (Human immunodeficiency virus type 1 group M subtype B (isolate …; RT-RNase H RNA/DNA duplex cleavage; inhibition, % at 10 µM; 65,000 compounds, 1.9% hits; AID 565, 2006; in the data active means inhibition above about 50%
HIV RNase H inh-2: HIV-1 RT RNase H inhibitors, retest, confirmation, biochemical | shares compounds with HIV RNase H inh-1 | Recombinant RT RNase H, fluorescent RNA/DNA duplex cleavage | inhibition, % at 10 µM | 1,000 compounds, 39% hits | AID 651, 2007; in the data active means inhibition above about 48%; inconclusive means no clear call, values can overlap the other calls
Active calls of the source: *; u = inconclusive. This excerpt belongs to a sample that is enriched for hits.

SMILES	HIV RNase H inh-1	others
COc1cc(S(=O)(=O)N2CCOCC2)ccc1NC(=O)COC(=O)c1ccccn1	-7
COC(=O)C1CCN(c2cc(=O)n(-c3ccc(OC)cc3)c(=O)[nH]2)CC1	-5
CCCCNC(=O)OCCNC(=O)NC	-1
C=CCSc1nc2c(cnn2-c2ccc(C)c(C)c2)c(=O)[nH]1	58*	HIV RNase H inh-2=59*
O=S(=O)(c1ccccc1)N(C1=NCCS1)S(=O)(=O)c1ccccc1	-32
O=C1c2ccccc2S(=O)(=O)N1CC(O)Cn1ccc2ccccc21 (configuration not stated)	-7
O=c1[nH]c(=O)n(-c2ccc(F)cc2)c(O)c1C=Nc1ccccc1N1CCCC1	74*	HIV RNase H inh-2=62*
COc1cccc(C2c3c(oc4ccc(Cl)cc4c3=O)C(=O)N2c2cc(C)on2)c1OC (configuration not stated)	50*	HIV RNase H inh-2=42
Cc1ccc(S(=O)(=O)NCCC(=O)NC2CCCC2)cc1	3
CS(=O)(=O)N(CC(=O)N1CCCCC1)c1sc2c(c1C#N)CCCC2	-10
O=C(C1CCCN(S(=O)(=O)c2cccc3cccnc23)C1)N1CCN(c2ccc(F)cc2)CC1 (configuration not stated)	-15
O=c1[nH]c(=O)n(Cc2ccccc2)c2nc(-c3ccco3)cc(C(F)(F)F)c12	3
COc1ccccc1CNC(=O)c1cc2c(=O)n(C)c3ccccc3c2n1C	89*	HIV RNase H inh-2=88*
CCCN1c2cccc3cccc(c23)S1(=O)=O	-62
Clc1cc2c(c(Cn3cnc4ccccc43)c1)OCOC2	-97
CCCCn1c(SCc2ccc(Cl)cc2)nc2c1c(=O)[nH]c(=O)n2C	54*	HIV RNase H inh-2=1
COCCSc1ccccc1C(=O)Nc1cc(C)on1	80*	HIV RNase H inh-2=63*
COc1cccc(NC(=O)CSc2nnc(-c3cccc(OC(C)C)c3)n2N)c1	8
CCOc1cccc(NC(=O)C2CC(=O)NC(=Nc3ccccc3)S2)c1 (configuration not stated)	10
O=C(c1ccc(Cl)c(Cl)c1)N1CCOCC1	-1
O=C(Nc1nnc(-c2ccc3c(c2)OCCO3)o1)c1ccc(Cc2ccccc2)cc1	59*	HIV RNase H inh-2=10
CCOC(=O)c1c(NC(=O)C(F)(OC)C(F)(F)F)sc(C(=O)N2CCCCC2)c1C (configuration not stated)	-1
Cc1ccc(Nc2nc(N)nc(CSc3nnc(-c4ccncc4)o3)n2)cc1	-3
COc1ccccc1N1CCN(C(=O)c2cc(-c3ccc(C)cc3)on2)CC1	-17
O=c1[nH]c2ccsc2c(=O)n1-c1ccc(F)c(Cl)c1	-3
SMILES	HIV RNase H inh-1	others
COC(=O)c1ccc(CSc2nc3c(cnn3-c3ccccc3)c(=O)[nH]2)o1	-34
COc1ccccc1N1CCN(C(=O)c2cc(-c3ccc(Cl)cc3)on2)CC1	-4
CCN(C(=O)c1cc2cccc(OC)c2oc1=O)c1ccccc1	4
O=C(CSc1nnnn1-c1ccccc1)Nc1nsc(-c2ccc(Cl)cc2)n1	65*	HIV RNase H inh-2=58*
C[C@H](NC(=O)C1(c2ccccc2)CCN(C(=O)[C@H]2CSCN2C(=O)OC(C)(C)C)CC1)C(=O)O	-3
CN(C)CCCN1C(=O)C(=O)/C(=C(/O)c2ccc3c(c2)OCO3)C1c1ccccn1 (configuration not stated)	-3
Cc1ccc(C(=O)OCc2cn3ccccc3n2)cc1	-17
COc1ccc2[nH]cc(C(=O)CN3CCC(C)CC3)c2c1	-3
Cc1noc(C(=O)Nc2sc3c(c2C#N)CCC3)c1Cl	67*	HIV RNase H inh-2=9
COc1ccc(-c2cc(C(=O)Nc3ccccc3SC)no2)cc1OC	91*	HIV RNase H inh-2=4
CCOC(=O)c1cnn(-c2cc(C)c3cc(C)cc(C)c3n2)c1N	11
Cc1cc(C)c2nc(Nc3nc(C)cc(=O)[nH]3)nc(C)c2c1	-41
O=C(CN1CCN(S(=O)(=O)c2ccc(Br)cc2)CC1)Nc1ccc2c(c1)OCCO2	-3
CCCCNC(=O)c1cn(C)c2ccc(S(=O)(=O)N3CCOCC3)cc2c1=O	-10
COc1c(S(=O)(=O)N2CCCCC2)ccc2c(S(=O)(=O)N3CCCCC3)cccc12	-8
CC(C)OC(=O)CSc1nnc(-c2ccc(Cl)cc2Cl)o1	2
COc1cccc(C2C(C(=O)OCc3ccccc3)=C(C)Nc3ncnn32)c1OC (configuration not stated)	-15
O=C(NC1CCCC1)C(c1cccs1)N(CC1CCCO1)C(=O)Cc1cccs1 (configuration not stated)	1
Cc1cc(C)n(CCc2nc(-c3cccs3)cs2)n1	-1
Fc1ccc(-c2nn3c(C4COc5ccccc5O4)nnc3s2)cc1 (configuration not stated)	2
N#CC1=C(N)SC(N)=C(C#N)C1CCC1CCCCC1	80*	HIV RNase H inh-2=u
Cc1cc(NC(=O)c2ccccc2Oc2ccccc2)no1	-4
CCC(C)Sc1nc2c(cnn2-c2ccc(C)c(C)c2)c(=O)[nH]1 (configuration not stated)	48
Cc1cccc(NC(=O)N2CCC(NC(=O)c3ccccc3C)CC2)c1	-3
COc1ccc(N2CSC3=C(C#N)C(c4cccs4)CC(=O)N3C2)cc1 (configuration not stated)	68*	HIV RNase H inh-2=u
SMILES	HIV RNase H inh-1	others
N#Cc1c(-c2ccccc2)cc(-c2ccco2)c(C#N)c1N	46
C[C@H](N)c1nnc(SCc2ccc(Cl)cc2Cl)o1	-10
O=C1C2C3C=CC(C3)C2C(=O)N1CNc1ccc(O)cc1 (configuration not stated)	80*	HIV RNase H inh-2=16
CSc1nc2c(cnn2-c2ccc(C)c(C)c2)c(=O)[nH]1	3
O=C(CSc1nc2ccccc2c(=O)n1Cc1ccco1)NCc1ccccc1	-2
COc1cc(C)nc(Oc2ccc(OCCOc3ccc(C)cc3)nn2)n1	-3
O=C(CC1(C(F)(F)F)OCCO1)Nc1ccc2c(c1)OCO2	2
COc1ccccc1N1CCN(S(=O)(=O)Cc2ccccc2Cl)CC1	-5
COc1ccc(CC(=O)Nc2cc(C)c3c(=O)oc4ccccc4c3n2)cc1	8
COc1cc(NS(=O)(=O)c2ccc(NC(=O)CSC3=NCCS3)cc2)nc(OC)n1	54*	HIV RNase H inh-2=45
COC(=O)c1ccsc1NC(=O)c1ccc2c(c1)OCCO2	0
O=C(CN1CCN(S(=O)(=O)c2ccc(Cl)cc2)CC1)Nc1ccc2c(c1)OCCO2	-7
CCOC(=O)N1CCC(NC(=O)c2csc3c2CCCC3)CC1	-3
CCc1ccc2[nH]c(=O)c(C(c3nnnn3CC3CCCO3)N3CCCc4ccccc43)cc2c1 (configuration not stated)	8
CCOC(=O)N1CCc2c(sc3c2C(=O)NC(c2ccc(-c4ccc(Cl)cc4)o2)N3)C1 (configuration not stated)	74*	HIV RNase H inh-2=97*
CCOc1ccccc1NC(=O)N1CCC(NC(=O)c2ccccc2C)CC1	1
CCCCSc1nc2c(cc1C#N)CCC2	-33
CC(C)c1ccc2oc(=O)cc(CN3CCN(c4ccc(F)cc4)CC3)c2c1	42
OC1(c2ccc(F)cc2)CCN(Cc2nnnn2Cc2cccs2)CC1	4
Cc1ccc(-n2c(O)c(C=Nc3ccccc3N)c(=O)[nH]c2=O)cc1C	3
CC(=O)Nc1sc2c(c1C#N)CCCCC2	-16
COc1ccc(C2c3c(oc4ccc(Cl)cc4c3=O)C(=O)N2Cc2ccco2)cc1OC (configuration not stated)	94*	HIV RNase H inh-2=60*
c1ccc2c(c1)OCC(c1nnc3sc(-c4ccc5c(c4)OCO5)nn13)O2 (configuration not stated)	85*	HIV RNase H inh-2=69*
Cc1cc(C)n2nc(Nc3ccccc3)cc2n1	30

Screening data: PubChem, University of Pittsburgh Molecular Library Screening Center
